The panel holds about 83,000 compounds, 20% with a hit somewhere; the sample as a whole holds those more often.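 In brief: 96-well plates, 48 h treatment, single concentration, percent growth endpoint.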 Values without a mark were called inactive. The source made the active and inactive calls. Rule for the calls: active = growth percent below 10; inactive = the rest.
Experiments:
Assay in all cases: NCI-60 one-dose screen, 48 h (100 = growth as untreated, 0 = no growth, -100 = all killed)
Details in all cases: 10 µM unless noted
SW-620 colon = test system: SW-620 colon
MCF7 breast = test system: MCF7 breast
HCT-116 colon = test system: HCT-116 colon
HCC-2998 colon = test system: HCC-2998 colon
KM12 colon = test system: KM12 colon
MDA-MB-435 melanoma = test system: MDA-MB-435 melanoma

c1ccc2c(NCCCN3CCOCC3)c3oc4ccccc4c3nc2c1
growth (SW-620 colon): -0.873% (active)
growth (MCF7 breast): 0.0447% (active)
growth (HCT-116 colon): -20.1% (active)
growth (HCC-2998 colon): -28% (active)
growth (KM12 colon): 2.04% (active)

O=C(c1ccc(Cl)cc1)C1[C@H](c2ccc(Cl)cc2)[C@@H](c2ccccc2)NC12C(=O)Nc1ccc(Br)cc12 (some centres undefined)
growth (MDA-MB-435 melanoma): 34.8%
growth (SW-620 colon): 36.3%
growth (MCF7 breast): 15.8%
growth (HCT-116 colon): 13.2%
growth (HCC-2998 colon): 13.3%
growth (KM12 colon): 15.3%

CC(=NNc1ncnc2ccccc12)c1ccc(S(C)(=O)=O)cc1
growth (MDA-MB-435 melanoma): 106%
growth (SW-620 colon): 104%
growth (MCF7 breast): 87.5%
growth (HCT-116 colon): 100%
growth (HCC-2998 colon): 111%
growth (KM12 colon): 102%

COc1ccc(-n2c(SCC(=O)Nc3ccc(-c4nc5ccccc5[nH]4)cc3)nc3ccccc3c2=O)cc1
growth (MDA-MB-435 melanoma): -14.4% (active)
growth (SW-620 colon): 8.47% (active)
growth (MCF7 breast): -49.2% (active)
growth (HCT-116 colon): -39.6% (active)
growth (HCC-2998 colon): 34.8%
growth (KM12 colon): 18.7%

CCN(CC)c1ccc(C=O)c(OCc2cn(CC(=O)Nc3ccc(Cl)cc3)nn2)c1
growth (MDA-MB-435 melanoma): 79.8%
growth (SW-620 colon): 85.6%
growth (MCF7 breast): 52.9%
growth (HCT-116 colon): 47.3%
growth (HCC-2998 colon): 86.1%
growth (KM12 colon): 70.4%

CS(=O)(=O)c1ccc(-c2nc3ccccn3c2/C=N/Nc2nc(-c3ccc(Cl)cc3)cs2)cc1
growth (MDA-MB-435 melanoma): 96.8%
growth (SW-620 colon): 113%
growth (MCF7 breast): 91.6%
growth (HCT-116 colon): 101%
growth (HCC-2998 colon): 125%
growth (KM12 colon): 112%

Clc1ccc(Cc2nnc3sc(-c4cccnc4)nn23)cc1
growth (MDA-MB-435 melanoma): 101%
growth (SW-620 colon): 99.1%
growth (MCF7 breast): 88.7%
growth (HCT-116 colon): 101%
growth (HCC-2998 colon): 105%
growth (KM12 colon): 99.7%

Cc1cc2nc3c4cc(Cl)ccc4n(CC(=O)NCCN(C)C)c3nc2cc1C
growth (MDA-MB-435 melanoma): 67.9%
growth (SW-620 colon): -80.8% (active)
growth (MCF7 breast): -19.8% (active)
growth (HCT-116 colon): -85.3% (active)
growth (HCC-2998 colon): 82.6%
growth (KM12 colon): 86.2%

N/C(=N\c1nc2c(Br)cccc2s1)C(Br)Br
growth (MDA-MB-435 melanoma): -48.2% (active)
growth (SW-620 colon): -39.2% (active)
growth (MCF7 breast): -26.3% (active)
growth (HCT-116 colon): -56.1% (active)
growth (HCC-2998 colon): 3.14% (active)
growth (KM12 colon): 3.67% (active)

CCCC(=O)NC(c1ccc(N(CC)CC)cc1)c1cc(C)c2cccnc2c1O (centres undefined)
growth (MDA-MB-435 melanoma): 34.8%
growth (SW-620 colon): 31.4%
growth (MCF7 breast): 14.3%
growth (HCT-116 colon): 16.8%
growth (HCC-2998 colon): 33.9%
growth (KM12 colon): 29.6%

C/C(=C(/c1ccc(Cl)cc1)c1ccc(OCCN)cc1)c1ccc(C)cc1
growth (MDA-MB-435 melanoma): 97.3%
growth (SW-620 colon): 93.5%
growth (MCF7 breast): 102%
growth (HCT-116 colon): 101%
growth (HCC-2998 colon): 111%
growth (KM12 colon): 103%

CC(=O)Nc1cc(F)cc(-c2ccc3[nH]cc(-c4ccccc4)c3n2)c1
growth (MDA-MB-435 melanoma): 9.43% (active)
growth (SW-620 colon): -56.2% (active)
growth (MCF7 breast): 1.97% (active)
growth (HCT-116 colon): 11.9%
growth (HCC-2998 colon): -19% (active)
growth (KM12 colon): -41% (active)

COc1ccc(COc2ccc(/C=C3/C(=O)Nc4cc(Cl)ccc43)cc2)cc1
growth (MDA-MB-435 melanoma): 97.6%
growth (SW-620 colon): 95.7%
growth (MCF7 breast): 82.1%
growth (HCT-116 colon): 101%
growth (HCC-2998 colon): 100%
growth (KM12 colon): 101%

O=C(CSc1nc2sc3c(c2c(=O)n1-c1ccc(Cl)cc1)CCCC3)N/N=C/c1ccc(F)cc1
growth (MDA-MB-435 melanoma): 86.9%
growth (SW-620 colon): 61.9%
growth (MCF7 breast): 74.7%
growth (HCT-116 colon): 99.7%
growth (HCC-2998 colon): 112%
growth (KM12 colon): 90.1%

C/C(=N/NC(N)=S)c1ccc(Nc2nc(SCC(C)C)nc(-c3ccc(F)cc3)c2C#N)cc1
growth (MDA-MB-435 melanoma): 13.1%
growth (SW-620 colon): 4.45% (active)
growth (MCF7 breast): 0.17% (active)
growth (HCT-116 colon): 3.84% (active)
growth (HCC-2998 colon): 34.8%
growth (KM12 colon): 23.5%

O=C(CSc1nc2sc3c(c2c(=O)n1-c1ccc(Cl)cc1)CCCC3)NNC(=O)Nc1cccc(C(F)(F)F)c1
growth (MDA-MB-435 melanoma): 24.5%
growth (SW-620 colon): 22.1%
growth (MCF7 breast): 16.7%
growth (HCT-116 colon): 5.54% (active)
growth (HCC-2998 colon): 38.9%
growth (KM12 colon): 11%

O=[N+]([O-])c1ccc(O)c2ncccc12
growth (MDA-MB-435 melanoma): 40%
growth (SW-620 colon): 25.7%
growth (MCF7 breast): 9.13% (active)
growth (HCT-116 colon): 21.4%
growth (HCC-2998 colon): 44.5%
growth (KM12 colon): 22.2%

O=C1Nc2cc(Cl)ccc2/C1=C\c1ccc(OCc2ccc(Br)cc2F)cc1
growth (MDA-MB-435 melanoma): -37.7% (active)
growth (SW-620 colon): -49.7% (active)
growth (MCF7 breast): 9.35% (active)
growth (HCT-116 colon): -95% (active)
growth (HCC-2998 colon): 17%
growth (KM12 colon): -31.9% (active)

Fc1ccc(-c2cc3nc(C(Cl)Cl)nc(-c4ccc(Cl)cc4)n3n2)cc1
growth (MDA-MB-435 melanoma): 25.8%
growth (SW-620 colon): -13.1% (active)
growth (MCF7 breast): 16.5%
growth (HCT-116 colon): 11.7%
growth (HCC-2998 colon): -60.4% (active)
growth (KM12 colon): -17.1% (active)

COc1cc(/C=C/C(=O)c2cc(OC)c(OC)c(OC)c2)ccc1OCc1ccc(F)cc1
growth (MDA-MB-435 melanoma): 52.9%
growth (SW-620 colon): 16.9%
growth (MCF7 breast): 10.8%
growth (HCT-116 colon): 5.57% (active)
growth (HCC-2998 colon): 40.2%
growth (KM12 colon): 19%

CCCC(=O)NC(c1cccnc1)c1cc(C)c2cccnc2c1O (centres undefined)
growth (MDA-MB-435 melanoma): 59.7%
growth (SW-620 colon): 33.4%
growth (MCF7 breast): 10.6%
growth (HCT-116 colon): 8.73% (active)
growth (HCC-2998 colon): 64.1%
growth (KM12 colon): 38.4%

Cn1cc(-c2cc(N)n3nc(-c4cn(C)c5ccc(Br)cc45)cc3n2)c2cc(Br)ccc21
growth (MDA-MB-435 melanoma): 30.8%
growth (SW-620 colon): 1.21% (active)
growth (MCF7 breast): 1.35% (active)
growth (HCT-116 colon): 57%
growth (HCC-2998 colon): 82.5%
growth (KM12 colon): 64.8%

N#Cc1nc(-c2ccccc2)oc1N1CCC(CO)C1 (centres undefined)
growth (MDA-MB-435 melanoma): 95.7%
growth (SW-620 colon): 98.4%
growth (MCF7 breast): 49.8%
growth (HCT-116 colon): 107%
growth (HCC-2998 colon): 115%
growth (KM12 colon): 101%

Cn1ccnc1C(=O)/C=C/c1ccc(NC(=O)Nc2ccccc2)cc1
growth (MDA-MB-435 melanoma): -13.3% (active)
growth (SW-620 colon): 2.15% (active)
growth (MCF7 breast): 6.81% (active)
growth (HCT-116 colon): 3.54% (active)
growth (HCC-2998 colon): -22% (active)
growth (KM12 colon): 1.03% (active)

O=C(CN1CCOCC1)NNc1ncnc2ccccc12
growth (MDA-MB-435 melanoma): 91.7%
growth (SW-620 colon): -26% (active)
growth (MCF7 breast): 64.6%
growth (HCT-116 colon): 81.7%
growth (HCC-2998 colon): 114%
growth (KM12 colon): 97.1%

O=C(CSc1nc2sc3c(c2c(=O)n1-c1ccc(Cl)cc1)CCCC3)NNC(=O)Nc1ccc(Cl)c(C(F)(F)F)c1
growth (MDA-MB-435 melanoma): 46.8%
growth (SW-620 colon): 4.66% (active)
growth (MCF7 breast): 18.6%
growth (HCT-116 colon): 13.6%
growth (HCC-2998 colon): 42.4%
growth (KM12 colon): 25.9%

Nc1cc(-c2c[nH]c3ccccc23)nc2cc(-c3c[nH]c4ccccc34)nn12
growth (MDA-MB-435 melanoma): 70.9%
growth (SW-620 colon): -25.1% (active)
growth (MCF7 breast): 26.7%
growth (HCT-116 colon): 30.7%
growth (HCC-2998 colon): 21%
growth (KM12 colon): 10.3%

C[C@@H]1CN(c2ccc3ncc(C#Cc4cncc(C(=O)Nc5ccc(CN6CCN(C)CC6)c(C(F)(F)F)c5)c4)n3n2)C[C@H](C)O1
growth (MDA-MB-435 melanoma): -90.1% (active)
growth (SW-620 colon): -52.3% (active)
growth (MCF7 breast): -64% (active)
growth (HCT-116 colon): -71.4% (active)
growth (HCC-2998 colon): -30% (active)
growth (KM12 colon): -7.61% (active)

CN1CCc2c(sc3ncnc(N/N=C/c4ccc(Cl)c(Cl)c4)c23)C1
growth (MDA-MB-435 melanoma): 11.6%
growth (SW-620 colon): -68.4% (active)
growth (MCF7 breast): -47.2% (active)
growth (HCT-116 colon): -64.5% (active)
growth (HCC-2998 colon): -47.9% (active)
growth (KM12 colon): 22.8%

Clc1ccc2c(NCCCn3ccnc3)c3oc4ccccc4c3nc2c1
growth (MDA-MB-435 melanoma): 32.2%
growth (SW-620 colon): 21.5%
growth (MCF7 breast): 18.2%
growth (HCT-116 colon): 14%
growth (HCC-2998 colon): 40.8%
growth (KM12 colon): 30.1%

NC(=O)c1c(NC(=O)c2ccc(C3CCCCC3)cc2)sc2c1CCC(=O)C2
growth (MDA-MB-435 melanoma): 11.9%
growth (SW-620 colon): 10.4%
growth (MCF7 breast): 10.9%
growth (HCT-116 colon): 7.94% (active)
growth (KM12 colon): 15.8%

Source: PubChem BioAssay (NCI)
